Screening data from PubChem.
TRPM1 prom inh = inhibitors of MITF-driven TRPM1 promoter in melanoma cells; SK-MEL-5 TRPM1 promoter luciferase, 24 h; inhibition, % at 12.5 µM; 0.83% of 330,000 active;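 active = mean inhibition across replicates of 60% or more, whatever share of single replicates reaches that level; inconclusive = some that reach 60%, reason not given; inactive = mean inhibition across replicates below 60%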
CF NFkB block = blocks PAF-induced NF-kB reporter in cystic fibrosis cells | KKLEB NF-kB-GFP reporter, GFP fluorescence overnight | AID 588850 | 0.86% of 360,000 active | inhibition, % at 5 µM;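 active = at least 50% inhibition at 5 µM, scaled per plate between neutral and stimulator controls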;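 note: PAF is a Pseudomonas aeruginosa culture filtrate used as stimulus; plate controls were PAF-stimulated DMSO wells for no effect and unstimulated DMSO wells for full effect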
Peg3 prom inh = inhibitors of Peg3 promoter. 1.7% of 360,000 active. inhibition, % at 20 µM. AID 588405. HeLa PEG-Prom luciferase reporter, luminescence, overnight;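 active = inhibition of at least 50% at 20 µM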
KKLEB cytotox = CF airway cell cytotoxicity counter-screen | KKLEB CF airway cells viability, ATPlite luminescence, overnight; hits give low values; cells stimulated with P. aeruginosa culture filtrate | activity change (cytotoxicity), % at 5 µM | 0.36% of 360,000 active;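 active = corrected activity change at or below -50% at 5 µM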
HIF-2a block = inhibitors of HIF-2a; 786-0 RCC cells HIF-2a reporter, luciferase luminescence, overnight; inhibition, % at 18.8 µM; 0.72% of 360,000 active; AID 624352;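 active = inhibition of the luminescence signal of 40% or more relative to plate controls, in a single-dose primary screen at 18.75 µM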
Shn3 inh set2 = reduces Shn3 3'UTR luciferase signal in osteoblasts; Clone20 osteoblast Shn3 3'UTR firefly luciferase, 24 h; inhibition, % at 12.5 µM; 0.52% of 360,000 active; AID 588674;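 active = mean inhibition of at least 75% with every replicate also reaching 75%; inconclusive = mean inhibition at least 75% but some replicate below; inactive = mean inhibition below 75%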;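 note: 0% = median of neutral control wells and 100% = pilot-screen positive control compound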
* = called active by the depositor; ? = inconclusive; · = not tested or not shown. Most compounds without a hit are left out; they make up all but 2.8% or so of the library.

SMILES | TRPM1 prom inh | CF NFkB block | Peg3 prom inh | KKLEB cytotox | HIF-2a block | Shn3 inh set2
CCc1ccc(CN(C)C(=O)c2cc(COc3cccc4cnccc34)on2)cc1 | 21 | 20 | 9 | -6 | -12 | 86*
COc1ccc(S(=O)(=O)N2CCOCC2)cc1NC(=O)C1CCN(S(=O)(=O)c2ccc(Cl)cc2)CC1 | · | 13 | -3 | -3 | 13 | 9
COC(=O)c1ccc(C(=O)N2CCCCCC2(C)C(=O)NC(C)C)cc1 (stereo not given) | · | 6 | 0 | -7 | 12 | 4
CCCCCCCOC(=O)C[N+](C)(C)CCOC1CC2CCC1(C)C2(C)C (stereo not given) | 94* | 47 | 99* | -38 | -2 | 85*
Cc1cc(N/C=C/C(=O)c2ccccc2)ccc1Br | -19 | 5 | -299 | -31 | -183 | -33
CCOP(=O)(OCC)C(C)(C)NC(=O)Nc1ccc(Cl)c(Cl)c1 | 2 | -12 | 24 | -1 | 23 | 15
Cc1[nH]c2ccccc2c1CN1CCC(Cc2ccccc2)CC1 | 19 | 25 | 78* | -19 | 1 | 18
CCOc1ccc(S(=O)(=O)NCc2ccncc2)cc1 | 9 | 1 | 4 | -7 | 11 | 90*
O=C(N/N=C(\c1ccccc1)c1ccccn1)c1ccccc1Cl | 59 | 15 | 54* | -11 | 11 | 95*
Cc1nc2c(nc1C)C(=O)c1ccccc1C2=O | 105* | 61* | 8 | -13 | -5 | 24
Cc1[nH]c2ccccc2c1CN1CCN(c2ccccn2)CC1 | 2 | -7 | -11 | 4 | -1 | ·
Cc1cc(Cl)ccc1NC(=O)CN1CCN(C(=O)c2ccco2)CC1 | 4 | 9 | -3 | 5 | -7 | 16
CCOC(=O)c1ccc(N=c2sc(C(=O)OC)cc(=O)n2CCCN2CCOCC2)cc1 | -1 | 13 | 3 | -18 | 9 | -23
CC(C)c1ccc(NC(=O)CSc2n[nH]c(=O)n2-c2ccc3c(c2)OCCO3)cc1 | · | 0 | 9 | -1 | 20 | 6
C#CCOCCOCCOCCNc1nc(N2CCN(C(=O)CCCCCCCCCCNC(=O)[C@H]([C@@H](C)CC)n3cc(CCCCCN)nn3)CC2)nc(N2CCN(C(=O)CCCCCCCCCCNC(=O)[C@@H]([C@H](C)O)n3cc(C)nn3)CC2)n1 | 99* | 27 | 98* | -29 | 0 | 15
CC1CCN(S(=O)(=O)c2ccc3c(c2)C(=NO)c2cc(S(=O)(=O)N4CCC(C)CC4)ccc2-3)CC1 | 100* | 83* | 100* | -5 | 1 | 95*
O=C(Nc1nc(-c2ccccn2)cs1)c1ccc(Cl)s1 | 55 | -35 | -137 | -1 | -308 | 90*
CCOC(=O)c1c2c(n(Cc3ccccc3)c1C)C(=O)C(=O)c1ccccc1-2 | · | 61* | 93* | -75* | 89* | 89*
Cc1cc(NC(=O)C(C)SCC(=O)N(C)Cc2ccccc2F)no1 (stereo not given) | 5 | 4 | 71* | -3 | 14 | -6
CCn1c(SCC(=O)Nc2ccc(F)cc2)nnc1-c1cnccn1 | -2 | -5 | -11 | 2 | -3 | -11
CC(=O)Nc1ccc2c(c1)Cc1cc(N3C(=O)C=CC3=O)ccc1-2 | 78* | 30 | 98* | 5 | 42* | 74
COCCNc1nc2c(c(=O)n(C)c(=O)n2C)n1Cc1cccc(C(F)(F)F)c1 | 1 | 0 | 22 | -4 | 5 | 90*
O=C(NCc1ccccc1)c1ccc(-c2cn[nH]c2)c2ccoc12 | · | 54* | -171 | -67* | -171 | 22
CCN(C(=O)COC(=O)CCCOc1ccc(Cl)cc1C)c1c(N)n(Cc2ccccc2)c(=O)[nH]c1=O | 12 | 18 | 18 | -9 | 4 | 6
CCc1nc2ccccc2c(C(=O)OCC(=O)Nc2cccc(S(=O)(=O)N3CCOCC3)c2)c1C | 37 | 5 | 77* | 1 | 11 | 78
SMILES | TRPM1 prom inh | CF NFkB block | Peg3 prom inh | KKLEB cytotox | HIF-2a block | Shn3 inh set2
NC(c1csc(Nc2cc(Oc3ccccc3)ncn2)n1)C1CCCCC1 (stereo not given) | · | 21 | 99* | 7 | 5 | -3
CCC(CC)c1nnc(NC(=O)c2cccc(S(=O)(=O)N3CCc4ccccc43)c2)s1 | 9 | 5 | 9 | -1 | 3 | 9
CCOC(=O)c1c(O)c2cc(Cl)ccc2n(CC)c1=O | · | 15 | 18 | -6 | 16 | -17
CCN(CC)S(=O)(=O)c1cccc(NC(=O)CNc2cccc(S(=O)(=O)N3CCOCC3)c2)c1 | 41 | 8 | 17 | 10 | 16 | 88*
O=C(OCc1nnc(-c2ccccc2)o1)c1cc(Cl)ccc1[N+](=O)[O-] | -10 | 3 | -39 | -3 | -47 | -12
O=[N+]([O-])c1ccc(C=CC=Cc2ccccc2)cc1 | · | -47 | -255 | 11 | -241 | -66
CCOC(=O)C1CCN(C(=O)c2c(C)oc3c2C(=O)c2ccccc2C3=O)CC1 | · | 62* | 16 | -7 | 15 | 1
O=S(=O)(c1ccc(S(=O)(=O)N2CCCC2)cc1)N1CCCCCC1 | 10 | -3 | 5 | 3 | 9 | -3
N#Cc1c(NCc2ccccc2)ccnc1NCc1cccnc1 | 26 | 26 | 20 | 1 | 11 | 85*
CCOC(=O)/C=c1/s/c(=C/c2ccc3cc(OC)ccc3c2)c(=O)n1CC(=O)NCc1ccc2c(c1)OCO2 | -2 | -2 | 4 | -3 | 11 | 31
CS(=O)(=O)c1ccc(C(=O)OCc2nnc(-c3ccc(Cl)cc3)o2)cc1[N+](=O)[O-] | 25 | 12 | 104* | -19 | -12 | 6
CCOC(=O)/C=c1\s/c(=C\c2ccc3cc(OC)ccc3c2)c(=O)n1CC(=O)NCC1CCCO1 (stereo not given) | 68* | -3 | 61* | -8 | 9 | 3
Nc1nc(-c2cccs2)c(CC(=O)O)s1 | -2 | 1 | 21 | 4 | 10 | -11
CCOC(=O)c1sc(N(Cc2ccccc2)C(=O)CCl)nc1C | 12 | 65* | 63* | -40 | -46 | -17
Cc1ccc(/C=N/NC(=O)CNC(=O)c2cccc([N+](=O)[O-])c2C)o1 | -11 | 3 | 16 | 5 | 10 | 8
COc1cccc(-c2cc(NC=O)c3ncc(-c4ccc(OC)c(OC)c4)n3c2)c1 | · | 34 | 49 | -22 | -75 | 14
CCCCc1nc(Cl)c(C#N)c2c1CSC(C)(C)C2 | -8 | 16 | 4 | -17 | 22 | -4
Cc1cc(Cn2nc(-c3ccccc3)cc2C(=O)NCC2CC2)on1 | 8 | 23 | 10 | -3 | -3 | -21
Nc1ccc(-c2nc3ccc(-c4nc5ccccc5o4)cc3[nH]2)cc1 | -42 | 37 | 73* | -76* | -275 | -31
COc1ccc(C[C@H]2CN3C(=NC[C@H]3Cc3ccccc3)N2CCNC(=O)CCC2CCCCC2)cc1 | 35 | 22 | 90* | -16 | -6 | 27
